hiPSC survival – enhancers of single-cell hiPSC survival, primary screen, ATPlite luminescence. 100% = ROCK inhibitor wells, 0% = DMSO. 0.044% of 360,000 active. survival enhancement, % at 20 µM. AID 602274, 2012; in the data active = survival enhancement above about 18%;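 also: cells exposed to compounds for 16 hours before the ATP read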
CF NFkB block – inhibitors of PAF-induced NF-kB signaling, primary screen, cell-based, GFP fluorescence, uHTS; KKLEB NF-kB-GFP reporter, GFP fluorescence overnight; 0.86% of 360,000 active; AID 588850, 2011; inhibition, % at 5 µM;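 active = at least 50% inhibition at 5 µM, scaled per plate between neutral and stimulator controls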;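 also: PAF is a Pseudomonas aeruginosa culture filtrate used as stimulus; plate controls were PAF-stimulated DMSO wells for no effect and unstimulated DMSO wells for full effect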
HIF-2a block – HIF-2a reporter inhibitors, primary screen, luminescence, 786-0 RCC cells | 786-0 RCC cells HIF-2a reporter, luciferase luminescence, overnight | inhibition, % at 18.8 µM | 0.72% of 360,000 active | AID 624352, 2012;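 active = inhibition of the luminescence signal of 40% or more relative to plate controls, in a single-dose primary screen at 18.75 µM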
KKLEB tox – cytotoxicity in KKLEB CF airway cells, primary screen, cytotoxicity control for CF NF-kB inhibitor project, cell-based, uHTS, fluorescence assay plates; KKLEB CF airway cells viability, ATPlite luminescence, overnight; active compounds read low; cells stimulated with P. aeruginosa culture filtrate; activity change (cytotoxicity), % at 5 µM; 0.36% of 360,000 active;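 active = corrected activity change at or below -50% at 5 µM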
LGR2 antag – inhibitors of bursicon-induced LGR2 CRE-luciferase signal, primary screen, cell-based, HEK293, CRE-luciferase reporter, bursicon stimulation. Drosophila bursicon receptor LGR2 (rickets). bursicon-stimulated, 4 h. inhibition, % at 9.99 µM. 0.35% of 380,000 active. AID 720647, 2013;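 active = drop in luminescence signal, shown as inhibition above about 50% in the replicate tests, limit read from the data, passing the limit was not always enough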;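 also: agonist challenge used bursicon conditioned medium at about half maximal strength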
TWEAK-Fn14 inh – inhibitors of TWEAK-Fn14 signaling, primary screen, luciferase reporter cells, uHTS; inhibition, % at 10 µM; TWEAK-stimulated Fn14 reporter cells, luciferase luminescence, 8 h; 2% of 360,000 active; in the data active = inhibition above about 50%
* = called active by the depositor; ? = inconclusive; nt = no result shown. Only some compounds are listed: those with a hit (about 2.3% of all), similar ones and a draw of the others.

SMILES	hiPSC survival	CF NFkB block	HIF-2a block	KKLEB tox	LGR2 antag	TWEAK-Fn14 inh
COc1cccc(/C=C2\SC(=S)N(CCC(=O)N3CCCCC3)C2=O)c1	0.3	47.5	45.7*	7.3	-1.5	-9.1
CC(C)C[C@H]1CN([C@@H](CC(C)C)CN2CCC[C@@H]2CN2C(=S)NC[C@@H]2Cc2ccc(O)cc2)C(=S)N1CC1CCCCC1	-2.2	64.9*	-11.6	-54.8*	-0.2	12.7
Cc1ccc(S(=O)(=O)N(C)C[C@H]2OCCCC[C@H](C)Oc3ccc(NC(=O)c4ccccc4)cc3C(=O)N([C@@H](C)CO)C[C@@H]2C)cc1	nt	nt	nt	nt	-21.3	nt
Cc1ccc(NC(=O)C2CCN(S(=O)(=O)c3ccc4c(c3)NC(=O)C(C)S4)CC2)cc1Cl (stereo not drawn)	-0.4	46.4	10.0	-8.3	28.5	63.2*
O=C(Nc1nccs1)[C@H]1[C@H](CO)[C@H]2Cn3c(cccc3=O)[C@@H]1N2C(=O)C1CCCCC1	nt	nt	nt	nt	11.6	nt
Cc1cc(C)n(Cc2ccc(NC(=O)c3ccc(COc4ccccc4Br)cc3)cc2)n1	3.0	-20.5	-68.2	-9.4	nt	60.0*
NC1=NC(=O)/C(=C/c2ccccc2OCC(=O)Nc2ccc(F)cc2)S1	-0.9	-12.1	2.1	-2.1	-12.9	-16.1
C[C@H]1COC2=C1C(=O)C(=O)c1c2ccc2c1CCCC2(C)C	0.0	56.6*	-49.9	-2.9	nt	35.8
Cc1noc(C)c1NC(=O)Nc1ccc2c(c1)CC(=O)N([C@@H](C)CO)C[C@@H](C)[C@H](CN(C)C(=O)Nc1ccccc1)O2	nt	nt	nt	nt	-2.9	nt
O=C(Nc1ccc2c(c1)OCCO2)c1ccc(Cl)cc1Cl	-0.6	3.6	-69.4	-26.1	51.9*	33.0
CC(=O)/C(C#N)=C1\NC(=O)C(Cc2ccccc2)S1 (stereo not drawn)	6.1	-15.2	-30.9	0.4	9.2	63.8*
Cc1nn(CC(=O)NCCCN2CCC(Cc3ccccc3)CC2)c(=O)c2cc(-c3ccccc3)nn12	0.2	19.5	-30.4	-10.8	-3.1	-10.4
Oc1cccc(/C=N/n2c(C3CCCCC3)n[nH]c2=S)c1	-0.3	8.4	5.6	-10.0	4.2	-4.2
COc1ccc(C(=O)/C=C/c2cc(OC)c(O)c(OC)c2)c(F)c1	-0.8	10.8	35.3	-4.8	22.0	56.5*
Cc1cc(NC(=O)c2ccc3c(c2)C(=O)N(C(C)(C)C)C3=O)no1	0.8	1.9	2.9	12.4	nt	-5.8
CC(C)CNC(=O)c1ccccc1NC(=O)CN(c1ccc2c(c1)OCCO2)S(C)(=O)=O	-1.0	-19.7	11.0	14.4	-3.1	89.7*
CCOC(=O)c1c(C)[nH]c(C(=O)OCC(=O)NC2CCS(=O)(=O)C2)c1C (stereo not drawn)	0.9	-3.3	8.0	5.0	14.5	86.8*
O=C(CSc1cn(CC(=O)N2CCOCC2)c2ccccc12)N1CCOCC1	-0.3	-7.8	7.7	-6.7	-10.6	-1.4
CC(C)NC(=O)N[C@@H]1CC[C@H](CCNC(=O)C2CCCC2)O[C@@H]1CO	nt	nt	nt	nt	-2.5	nt
Cc1ccc(NC2=C/C(=N/S(=O)(=O)c3cccs3)c3ccccc3C2=O)cc1C	-1.4	46.6	-40.0	-13.8	-0.5	-37.6
Cc1nc2ccc([N+](=O)[O-])cc2nc1C	0.0	-12.6	9.8	4.1	14.1	16.7
CC(=O)Nc1ccc(SCC(=O)c2cc(C)n(-c3ccccc3)c2C)cc1	-0.1	-8.1	22.3	-30.6	8.5	72.7*
Cc1nn(-c2cccc(C(F)(F)F)c2)c(Cl)c1/C=N/Nc1cccc(C(=O)O)c1	2.6	0.7	-63.3	6.7	-79.7	-40.3
C[C@@H]1CN([C@@H](C)CO)C(=O)c2c(c3ccccc3n2C)-c2ccccc2CO[C@@H]1CN(C)C(=O)[C@H](C)c1ccccc1	nt	nt	nt	nt	7.2	nt
O=[N+]([O-])c1ccc(N/N=C/c2sc(N3CCOCC3)nc2-c2ccccc2)c(S(=O)(=O)Nc2ccc(Cl)cc2)c1	0.4	33.6	1.3	-49.7	5.1	60.7*
SMILES	hiPSC survival	CF NFkB block	HIF-2a block	KKLEB tox	LGR2 antag	TWEAK-Fn14 inh
COc1cc2c(cc1NC(=O)CSc1nc3cc(Cl)ccc3s1)oc1ccccc12	1.8	38.9	3.9	-59.8*	-1.6	-1.3
Cc1ccc(NC(=O)c2noc3c2CCc2ccccc2-3)cc1	-1.4	3.8	-260.2	-8.8	nt	-13.5
Cc1ccccc1C(=O)Oc1cc(N)n(S(=O)(=O)c2ccccc2)n1	0.3	7.2	7.7	-7.8	2.5	54.6*
N/C(=N\OC(=O)c1ccc(Cl)cc1)c1ccn[nH]1	-0.5	-2.7	-45.6	-14.2	?	51.5*
COc1ccc(Cl)cc1-c1cc(C(=O)Nc2ccc(C)c(NS(C)(=O)=O)c2)[nH]n1	-3.1	-47.5	-8.6	7.7	15.6	72.3*
O=C(O)c1ccc(-n2c(O)c(C=C3N=c4ccccc4=N3)sc2=S)cc1	-0.3	16.8	-1.5	0.1	1.6	53.6*
O=C(CSc1nnc(SCc2ccccc2)s1)N/N=C/c1c[nH]c2ccccc12	1.7	2.4	-7.0	0.7	-16.1	21.4
O=C1CCCC2=C1C1(CCCCC1)N=C(Nc1nc3ccccc3o1)N2	1.5	-52.0	-21.8	-15.5	nt	74.6*
O=C(Oc1c(Cl)cc(Cl)c2cccnc12)c1cccs1	1.2	0.6	-6.2	18.2	nt	108.6*
N#CC(C#N)=C(Nc1ccc(F)cc1)SCc1cccc(Br)c1	0.2	51.3*	-32.9	-41.8	27.1	39.8
Cc1ccc(NC(=O)COc2ccc(N(C)C(=O)C(C)(C)C)cc2)cc1S(=O)(=O)N1CCCCC1	0.3	14.7	10.8	-3.9	17.9	69.0*
C[C@@H]1CN([C@H](C)CO)C(=O)c2cccc(NC(=O)c3ccc(-c4nccs4)cc3)c2O[C@H]1CN(C)C(=O)Nc1ccc(C(F)(F)F)cc1	nt	nt	nt	nt	8.6	nt
CCC(=O)Nc1ccc(NC(=O)c2ccccn2)cn1	-1.9	3.9	-61.8	-17.7	nt	46.5
COc1ccc2c3c([nH]c2c1)[C@H](CO)N(Cc1cccc(F)c1)CC31CN(CC2CC2)C1	nt	nt	nt	nt	-21.3	nt
O=C(Nc1ccon1)c1ccc(N2CCCCC2)c([N+](=O)[O-])c1	-2.6	-7.3	-251.5	-9.7	-133.0	-11.2
CCCc1cc(=O)[nH]c(SCC(=O)c2cc(C)n(CC(F)(F)F)c2C)n1	-0.6	2.4	6.3	2.2	19.4	-16.2
O=C(COc1ccccc1/C=C1\SC(=S)NC1=O)Nc1ccc(F)cc1	-0.4	51.9*	-30.5	2.3	13.7	15.7

Source: PubChem (several laboratories)
